Measured values taken from PubChem BioAssay (NCI).
Compounds without any hit were thinned out: in the full panel of roughly 83,000, 20% have a hit.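 48-hour exposure, single concentration, 96-well plates; percent growth endpoint where 0 means no net growth. Active: below 10.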 Unmarked numbers belong to inactive results. Activity calls are given as the source filed them.

What was measured:
Experiment in all cases: NCI-60 one-dose screen, 48 h (100 = growth as untreated, 0 = no growth, -100 = all killed)
Details in all cases: 10 µM
[1] = test system: RPMI-8226 leukemia
[2] = test system: OVCAR-8 ovarian
[3] = test system: OVCAR-5 ovarian
[4] = test system: OVCAR-4 ovarian
[5] = test system: SK-OV-3 ovarian
[6] = test system: IGROV1 ovarian
[7] = test system: OVCAR-3 ovarian
[8] = test system: HS 578T breast
[9] = test system: NCI/ADR-RES ovarian

In the case of Cc1cccc2cc(-c3cc(-c4ccccc4)nc(=O)[nH]3)c(Cl)nc12, the growth [1] is reported as 17.8%, the growth [2] is reported as 72.8% and the growth [3] is reported as 93%. The growth [4] was 103%, the growth [5] was 118% and the growth [6] was 101%. It also gave a growth [7] of 91.4%, a growth [8] of 89.8% and a growth [9] of 73.5%.

In the case of CN1CCN(c2ccc(Nc3nc(N4CCN(S(=O)(=O)c5ccc(F)cc5)CC4)c4sccc4n3)cc2)CC1, the growth [1] is reported as -24.2% (active), the growth [2] is reported as -85% (active) and the growth [3] is reported as -96.8% (active). The growth [4] was -89.3% (active), the growth [5] was -87.2% (active) and the growth [6] was -86.4% (active). For the same compound, the growth [7] was -79% (active), the growth [8] was -47.7% (active) and the growth [9] was -83% (active).

CCOP(=O)(OCC)O[C@H]1CCC(=O)[C@@H]2[C@H]1[C@H]1C[C@@H]3[C@@]4(C)CCCC(C)(C(=O)OC)[C@@H]4CC[C@@]23C=C1C(C)C (some centres not stated) showed a growth [1] of 21.9%, a growth [2] of 55.5% and a growth [3] of 92.7%. It also gave a growth [4] of 49.5%, a growth [5] of 54% and a growth [6] of 72.1%. The growth [7] was 67.7%, the growth [8] was 59.5% and the growth [9] was 44.3%.

In the case of CN1C(=O)/C(=C/c2ccc3ncsc3c2)NC1=NC12CC3CC(CC(O)(C3)C1)C2, the growth [1] is reported as -7.67% (active), the growth [2] is reported as 16% and the growth [3] is reported as 7.24% (active). For the same compound, the growth [4] was 32%, the growth [5] was 18.6% and the growth [6] was 8.51% (active). For the same compound, the growth [7] was 0.338% (active), the growth [8] was -10.5% (active) and the growth [9] was 10.8%.

O=C(Nc1ccccc1)Nc1nc2ccccc2s1 gave a growth [1] of 78.3%, a growth [2] of 90.2% and a growth [3] of 92.4%. It also gave a growth [4] of 78.2%, a growth [5] of 78.4% and a growth [6] of 54.8%. For the same compound, the growth [7] was 110%, the growth [8] was 86.9% and the growth [9] was 91.8%.

In the case of CS(=O)(=O)Nc1ccc(-c2ccc3c(c2)ncn3-c2ccc(NC(=O)Nc3ccc(Cl)c(C(F)(F)F)c3)cc2)cc1, the growth [1] is reported as -28.6% (active), the growth [2] is reported as -34.8% (active) and the growth [3] is reported as -84.9% (active). For the same compound, the growth [4] was -47.2% (active), the growth [5] was -53.4% (active) and the growth [6] was -43.1% (active). The growth [7] was -54.3% (active), the growth [8] was -33.2% (active) and the growth [9] was -1.05% (active).

With COc1ccc(-c2nc(S(=O)(=O)c3ccc(C)cc3)c(S(C)(=O)=O)o2)cc1 the growth [1] was -40.3% (active), the growth [2] was -77.5% (active) and the growth [3] was -88% (active). The growth [4] was -90.2% (active), the growth [5] was 83.6% and the growth [6] was -24% (active). The growth [7] was -92.4% (active), the growth [8] was 8.31% (active) and the growth [9] was -62.4% (active).

For CN1CCN(c2ccc(Nc3nc(NCCNC(=O)c4ccc(C(F)(F)F)cc4)c4sccc4n3)cc2)CC1, the growth [1] was -40.1% (active), the growth [2] was 21% and the growth [3] was 42.3%. The growth [4] was -33.2% (active), the growth [5] was 77% and the growth [6] was 65%. For the same compound, the growth [7] was 27.8%, the growth [8] was -8.08% (active) and the growth [9] was 38.5%.

With CCOC(=O)CNC(=O)CN(Cc1ccccc1)C(=O)[C@@]1(C)CCC[C@]2(C)[C@H]3C[C@H]4C(C(C)C)=C[C@]3(CC[C@H]21)[C@@H]1C(=O)OC(=O)[C@@H]14 the growth [1] was 15.2%, the growth [2] was 55.9% and the growth [3] was 105%. It also gave a growth [4] of 62.2%, a growth [5] of 89.4% and a growth [6] of 41.8%. For the same compound, the growth [7] was 44.1%, the growth [8] was 60.3% and the growth [9] was 45.3%.

For O=C(O)CCCCCCCCCCN1C(=O)/C(=C/c2cnc(-c3ccccc3)s2)SC1=S, the growth [1] was 86.5%, the growth [2] was 61.4% and the growth [3] was 109%. For the same compound, the growth [4] was 96.1%, the growth [5] was 130% and the growth [6] was 95%. The growth [7] was 102%, the growth [8] was 117% and the growth [9] was 57.5%.

With CN1CCN(c2ccc(Nc3nc(NCCCNC(=O)C4CCCCC4)c4sccc4n3)cc2)CC1 the growth [1] was -12.3% (active), the growth [2] was 57.5% and the growth [3] was 67.3%. It also gave a growth [4] of 48.9%, a growth [5] of 98% and a growth [6] of 76.9%. The growth [7] was 33.4%, the growth [8] was 42.9% and the growth [9] was 74.3%.

For COc1ccc(N(C)c2cc(C#N)nc3ccccc23)cc1N, the growth [1] was 19.9%, the growth [2] was 14.1% and the growth [3] was 34.6%. It also gave a growth [4] of 55%, a growth [5] of 23.8% and a growth [6] of 17.1%. The growth [7] was 7.72% (active), the growth [8] was 36.9% and the growth [9] was -31.7% (active).

With CC1=C2C(=C[C@@](C)(COCOCCCl)[C@@H]2O)C(=O)[C@](C)(O)C12CC2 the growth [1] was 10.1%, the growth [2] was -38.4% (active) and the growth [3] was -56.6% (active). The growth [4] was -48.6% (active), the growth [5] was -33.7% (active) and the growth [6] was -38.5% (active). For the same compound, the growth [7] was -27.4% (active), the growth [8] was -15.8% (active) and the growth [9] was -61.7% (active).

Work on CN(CCF)c1ccc(/C=C/C(=O)c2ccc(N)cc2O)cc1 yielded a growth [1] of 62.8%, a growth [2] of 70.6% and a growth [3] of 90%. For the same compound, the growth [4] was 68.8%, the growth [5] was 105% and the growth [6] was 94.3%. For the same compound, the growth [7] was 80.8%, the growth [8] was 112% and the growth [9] was 71.7%.

In the case of O=C(Nc1ccc(I)cc1)Nc1nc2ccc([N+](=O)[O-])cc2s1, the growth [1] is reported as -71.7% (active), the growth [2] is reported as -76.1% (active) and the growth [3] is reported as -98.4% (active). The growth [4] was -77.3% (active), the growth [5] was -69.9% (active) and the growth [6] was -95.7% (active). The growth [7] was -92% (active), the growth [8] was -64.9% (active) and the growth [9] was -88.4% (active).

In the case of O=c1[nH]c2ccc(Cl)cc2cc1CSc1ccc(Nc2nccc(-c3ccc4ccccc4c3)n2)cc1, the growth [1] is reported as 69.1%, the growth [2] is reported as 9.55% (active) and the growth [3] is reported as 95%. For the same compound, the growth [4] was -25.7% (active), the growth [5] was 126% and the growth [6] was 99.4%. The growth [7] was -1.45% (active), the growth [8] was 66.2% and the growth [9] was 59.8%.

Compound CNC(=O)c1cc(-c2ccc(NC(=O)Nc3ccc(C)cc3)cc2)nc2cccnc12 has a growth [1] of 88.8%, a growth [2] of 97.8% and a growth [3] of 105%. The growth [4] was 108%, the growth [5] was 91.1% and the growth [6] was 92.8%. It also gave a growth [7] of 105%, a growth [8] of 106% and a growth [9] of 94.3%.

In the case of COC[C@@H](CC(C)C)N=C1NC(=O)/C(=C/c2ccc3ncoc3c2)N1, the growth [1] is reported as 0.955% (active), the growth [2] is reported as 12.4% and the growth [3] is reported as -11.6% (active). For the same compound, the growth [4] was 53.7%, the growth [5] was -40.8% (active) and the growth [6] was 7.9% (active). The growth [7] was -26.3% (active), the growth [8] was 25.9% and the growth [9] was 20.3%.

In the case of COc1ccccc1[C@H]1C(C(=O)c2ccc(Cl)cc2)C2(N[C@@H]1c1ccccc1)C(=O)Nc1ccc(Cl)cc12 (some centres not stated), the growth [1] is reported as 6.41% (active), the growth [2] is reported as 12.2% and the growth [3] is reported as -8.45% (active). It also gave a growth [4] of 24%, a growth [5] of 28.8% and a growth [6] of 22.1%. The growth [7] was 3.66% (active), the growth [8] was -2.19% (active) and the growth [9] was -65.5% (active).

In the case of CC[C@@]1(O)C(=O)OCc2c1cc1n(c2=O)Cc2c-1nc1cc(F)c(C)c3c1c2[C@@H](N)CC3, the growth [1] is reported as -3.74% (active), the growth [2] is reported as -38.3% (active) and the growth [3] is reported as -12.5% (active). The growth [4] was -4.52% (active), the growth [5] was -32% (active) and the growth [6] was -47.8% (active). The growth [7] was -17.8% (active), the growth [8] was 51.3% and the growth [9] was -12.2% (active).

O=C1Nc2cc(-c3ccc(NC(=O)c4cccc([N+](=O)[O-])c4)cc3)ccc2/C1=C/c1ccc[nH]1 showed a growth [1] of 82.9%, a growth [2] of 90.4% and a growth [3] of 99.6%. The growth [4] was 52.3%, the growth [5] was 115% and the growth [6] was 95.7%. For the same compound, the growth [7] was 99.4%, the growth [8] was 108% and the growth [9] was 89.5%.

In the case of CN1CCN(c2ccc(C(=O)/C=C/c3ccc(C#N)cc3)cc2)CC1, the growth [1] is reported as 5.21% (active), the growth [2] is reported as 92% and the growth [3] is reported as 127%. It also gave a growth [4] of 85%, a growth [5] of 86.6% and a growth [6] of 68.1%. For the same compound, the growth [7] was 79.9%, the growth [8] was 93.8% and the growth [9] was 80.8%.

With Cc1ccc(/C=C(\C#N)n2nnc3c(F)cccc32)cc1 the growth [1] was 6.26% (active), the growth [2] was -70.7% (active) and the growth [3] was -7.34% (active). For the same compound, the growth [4] was 51.2%, the growth [5] was 29.5% and the growth [6] was 8.21% (active). The growth [7] was 0.864% (active), the growth [8] was 29.2% and the growth [9] was 12.9%.

Compound O=C1CCC(N2Cc3c(NCc4ccc(-c5ccccc5)cc4)cccc3C2=O)C(=O)N1 (configuration not stated) has a growth [1] of 68.5%, a growth [2] of 34.9% and a growth [3] of 83.7%. The growth [4] was 69.8%, the growth [5] was 103% and the growth [6] was 57.4%. The growth [7] was 82.8%, the growth [8] was 51.7% and the growth [9] was 52.6%.

In the case of CCN1CCN(c2ccc(NC(=O)Nc3ccc(-c4cc(C(=O)NC)c5ncccc5n4)cc3)cc2C(F)(F)F)CC1, the growth [1] is reported as -50.3% (active), the growth [2] is reported as -94.1% (active) and the growth [3] is reported as -100% (active). The growth [4] was -100% (active), the growth [5] was -88.7% (active) and the growth [6] was -98.2% (active). The growth [7] was -100% (active), the growth [8] was -51.5% (active) and the growth [9] was -65.3% (active).

With C=C(C)[C@@H]1CC[C@]2(COP(=O)(OCC)OCC)CC[C@]3(C)[C@H](CC[C@@H]4[C@@](C)(CCCN)[C@H](C(=C)C)CC[C@]43C)[C@@H]12 the growth [1] was -34.4% (active), the growth [2] was 26% and the growth [3] was 43.2%. The growth [4] was 23.2%, the growth [5] was 46.2% and the growth [6] was 40.4%. For the same compound, the growth [7] was 24.2%, the growth [8] was 31.3% and the growth [9] was 18.9%.

With Cc1nc(Nc2nc(C)c3ccc(OCCN4CCOCC4)cc3n2)[nH]c(=O)c1C the growth [1] was 7.09% (active), the growth [2] was 0.429% (active) and the growth [3] was -39.9% (active). For the same compound, the growth [4] was -22.1% (active), the growth [5] was -6.44% (active) and the growth [6] was -14% (active). The growth [7] was 3.38% (active), the growth [8] was 11.9% and the growth [9] was -19.5% (active).

Compound Nc1nc(-c2ccccc2)cc(-c2cc3ccccc3nc2Cl)n1 has a growth [1] of 19.2%, a growth [2] of 83.9% and a growth [3] of 97.8%. The growth [4] was 96%, the growth [5] was 99.2% and the growth [6] was 97.9%. It also gave a growth [7] of 67.7%, a growth [8] of 82.8% and a growth [9] of 80.7%.
